Out of some 360,000 compounds screened, about 1,400 (0.39%) were called active. The list comes from a sample in which actives are over-represented; it also holds similar structures and randomly drawn compounds. A number with no mark means an inactive call.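 The calls were made as follows: active = activation above its plate's cutoff, the mean activation of sample wells plus 3 SD; inactive = the rest.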

Muscarinic acetylcholine receptor M4 (Homo sapiens), sequence (P08173 whole entry, looked up): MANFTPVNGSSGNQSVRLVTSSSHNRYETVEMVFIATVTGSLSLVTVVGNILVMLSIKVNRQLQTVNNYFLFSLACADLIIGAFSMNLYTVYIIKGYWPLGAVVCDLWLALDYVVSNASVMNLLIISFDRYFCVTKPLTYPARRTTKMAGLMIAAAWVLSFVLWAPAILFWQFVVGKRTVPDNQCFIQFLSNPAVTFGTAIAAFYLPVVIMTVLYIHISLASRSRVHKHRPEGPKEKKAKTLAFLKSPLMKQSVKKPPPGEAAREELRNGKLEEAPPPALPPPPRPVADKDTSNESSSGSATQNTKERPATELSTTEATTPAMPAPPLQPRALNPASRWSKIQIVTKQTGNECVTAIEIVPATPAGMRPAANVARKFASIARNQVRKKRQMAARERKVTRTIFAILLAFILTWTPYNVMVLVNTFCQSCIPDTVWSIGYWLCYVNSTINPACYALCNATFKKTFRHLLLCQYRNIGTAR

The assay concerns the target Muscarinic acetylcholine receptor M4 (Homo sapiens) (UniProt P08173). Description: CHRM4 PAMs potentiating acetylcholine calcium signal – CHO-K1 cells, Fluo-8 calcium fluorescence, primary screen (AID 624126). Particulars: CHO-K1 hM4/Gqi5, Fluo-8 calcium fluorescence, ACh EC20; at 3 µM; active compounds read high; 0% = ACh EC20, 100% = maximal ACh.
Turning to `O=C(O)CCn1cc(/C=C/C(=O)c2ccc(Cl)cc2)c(-c2cccc(Br)c2)n1`, the activation is -5.08%.

Consider `CCCCN1C(=O)C(CC(=O)NCc2cccs2)CC(C(=O)N2CCCCCC2)=C1C` (stereo not given), for which the activation is 0.62%.

As to `Cn1c(SCC(=O)c2ccccc2)ncc(C(=O)Nc2ccc(F)cc2)c1=O`, the activation is 21.6% (active).

On to `CCS(=O)(=O)Nc1cccc(-c2cc(-c3ccccc3)c3cc(C)ccc3n2)c1`, for which the activation is -23%.

Consider `S=C(NCc1ccc(Cl)cc1)NC12CC3CC(CC(C3)C1)C2`, for which the activation is -13.6%.

On to `CCC(=O)c1cc(F)ccc1OCC(=O)Nc1ccc2c(c1)OCCO2`, for which the activation was -4.48%.

`Cn1cc(CN2CCCCC2c2ccccn2)c(-c2ccc3c(c2)OCCO3)n1` (stereo not given): the activation was 5.23%.

Regarding `Cc1ccc(NC(=O)C2CC2)cc1S(=O)(=O)N1CCOCC1`, the activation is 0.09%.

Turning to `Cc1noc(NS(=O)(=O)c2ccc(NC(=O)c3oc4ccc(F)cc4c3C)cc2)c1C`, the activation was -0.81%.

For `CCc1ccccc1OCC(=O)Nc1ccc2c(c1)OCCO2`, the activation is -2.66%.

Take `O=C(OC12CC3CC(CC(C3)C1)C2)c1ccc(NCc2cc(O)ccc2O)cc1`: the activation is 15.5% (active).

Turning to `O=C(Cn1c(=O)n(Cc2ccco2)c(=O)c2ccccc21)NCC1CCCO1` (stereo not given), the activation is 5.16%.

For `Cn1c(-c2ccc(C(=O)c3ccccc3)s2)nc2ccccc21`, the activation is 0.98%.

With `Cc1cc(=O)oc2c(C(=O)c3ccccc3)c(OCC(N)=O)ccc12`, the activation is -2.31%.

On to `CCc1ccc(NC(=O)CSc2nnc(-c3cnccn3)n2Cc2ccco2)cc1`, for which the activation was -2.71%.

Turning to `Cc1c(C=O)c2ccccn2c1C(=O)c1ccncc1`, the activation was 30.8% (active).

Turning to `COc1cc(CC(=O)N2CCC(n3nccc3NC(=O)C3CC3)CC2)cc(OC)c1OC`, the activation was 0.58%.

As for `CCOC(=O)c1c(CN(C)C)n(-c2ccccc2)c2cc(Br)c(O)cc12`, the activation is 1.89%.

Turning to `NS(=O)(=O)c1cccnc1Nc1cccc(Cl)c1`, the activation was 24.9% (active).

In the case of `O=C1c2cccc3cc(Br)cc(c23)C(=O)N1Nc1ccccc1`, the activation is 21.6% (active).

Take `CCOC(=O)c1ccc(S(=O)(=O)N(CCO)Cc2cc3cc(OC)c(OC)cc3[nH]c2=O)cc1`: the activation was -7.09%.

In the case of `COC(=O)[C@]12CCCCC=C1N(Cc1ccc3c(c1)OCO3)C(=O)[C@H](CC(=O)NCc1cccs1)C2`, the activation was -4.76%.

Take `Cc1cc(=O)[nH]c(Nc2cccc(Br)c2)n1`: the activation was -7.26%.

Take `CN(Cc1ccccc1)C(=O)c1ccc(NC2=NC3CS(=O)(=O)CC3S2)cc1` (stereo not given): the activation is -4.53%.

Regarding `Cc1c(C=O)c2ccccc2n1CC(=O)O`, the activation is 4.05%.
